# Measurements: PubChem BioAssay (NCATS)
# “And” between values parts separate entries of the source, which are not always exact repeats. Equal values may be shown once. Results filed as inconclusive are left out. Entries that show only a call come without a potency. Where a structure was tested more than once in an assay, its records may differ in their call. The source made the active and inactive calls. Calls come from the whole dose curve; as a rule, active = well fitted curve in the direction sought with a large enough effect; inconclusive = small, poorly fitted or top-dose-only effect, or another doubt; inactive = no such curve, though single readings can be large; an effect the other way counts as inactive or inconclusive.
# Key:
# [1] = Primary qHTS for inhibitors of nuclear receptor binding SET domain protein 2 (NSD2) in an isogenic RCH-ACV NSD2 p.E1099K mutant (9B) (AID 1645876); note: nearly all actives have a fitted effect of over 70% in size; note: potency is the fitted concentration of half-maximal effect
# [2] = Primary qHTS for inhibitors of nuclear receptor binding SET domain protein 2 (NSD2) in an RCH-ACV wild type WT cells (2C) (AID 1645877); note: nearly all actives have a fitted effect of over 70% in size; note: potency is the fitted concentration of half-maximal effect
# [3] = molecular target: Catechol O-methyltransferase (Homo sapiens) (UniProt P21964); test: Confirmatory Screen for Target Class Profiling of Small Molecule Inhibitors of Methyltransferases (AID 1745852); conditions: MTase-Glo luminescence, SAH detection, recombinant enzyme; measured here: COMT max response; stronger effect = lower value
# [4] = molecular target: Guanidinoacetate N-methyltransferase (Homo sapiens) (UniProt Q14353); test: as above; conditions: MTase-Glo luminescence, SAH detection, recombinant enzyme; activity change, negative = inhibition: at 57.3 µM (top of the series)
# [5] = molecular target: Rap guanine nucleotide exchange factor 3 (Homo sapiens) (UniProt O95398); test: Confirmatory qHTS for antagonist of cAMP-regulated guanine nucleotide exchange factor 3 (EPAC1) (AID 1645880); note: nearly all actives have a fitted effect of over 55% in size
# Method in brief: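 Nucleotide exchange uses 100 nM EPAC1, 250 nM RAP1B-BODIPY-GDP and 50 uM GDP, with compounds in a concentration-titration series. After 5 min at room temperature, fluorescence (480 nm ex/540 nm em) is read every 5 min for 30 min. Data are normalized to control ATA and DMSO.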
# [6] = molecular target: Rap guanine nucleotide exchange factor 3 (Homo sapiens) (UniProt O95398); test: Confirmatory qHTS for agonist of cAMP-regulated guanine nucleotide exchange factor 3 (EPAC1) (AID 1645881);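 note: EPAC1 catalysed release of BODIPY-GDP from Rap1B seen as fluorescence loss; nearly all actives have a fitted effect of over 75% in size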
# [7] = molecular target: Rap guanine nucleotide exchange factor 4 (Homo sapiens) (UniProt Q8WZA2); test: Confirmatory qHTS for agonist of cAMP-regulated guanine nucleotide exchange factor 4 (EPAC2) (AID 1645884);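 note: nucleotide exchange releases bodipy-GDP from Rap1 and this lowers its fluorescence; nearly all actives have a fitted effect of over 65% in size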
# [8] = molecular target: Rap guanine nucleotide exchange factor 4 (Homo sapiens) (UniProt Q8WZA2); test: Confirmatory qHTS for antagonist of cAMP-regulated guanine nucleotide exchange factor 4 (EPAC2) (AID 1645885); note: nearly all actives have a fitted effect of over 25% in size
# Chain of Rap guanine nucleotide exchange factor 3 (Homo sapiens) (O95398 whole entry, looked up): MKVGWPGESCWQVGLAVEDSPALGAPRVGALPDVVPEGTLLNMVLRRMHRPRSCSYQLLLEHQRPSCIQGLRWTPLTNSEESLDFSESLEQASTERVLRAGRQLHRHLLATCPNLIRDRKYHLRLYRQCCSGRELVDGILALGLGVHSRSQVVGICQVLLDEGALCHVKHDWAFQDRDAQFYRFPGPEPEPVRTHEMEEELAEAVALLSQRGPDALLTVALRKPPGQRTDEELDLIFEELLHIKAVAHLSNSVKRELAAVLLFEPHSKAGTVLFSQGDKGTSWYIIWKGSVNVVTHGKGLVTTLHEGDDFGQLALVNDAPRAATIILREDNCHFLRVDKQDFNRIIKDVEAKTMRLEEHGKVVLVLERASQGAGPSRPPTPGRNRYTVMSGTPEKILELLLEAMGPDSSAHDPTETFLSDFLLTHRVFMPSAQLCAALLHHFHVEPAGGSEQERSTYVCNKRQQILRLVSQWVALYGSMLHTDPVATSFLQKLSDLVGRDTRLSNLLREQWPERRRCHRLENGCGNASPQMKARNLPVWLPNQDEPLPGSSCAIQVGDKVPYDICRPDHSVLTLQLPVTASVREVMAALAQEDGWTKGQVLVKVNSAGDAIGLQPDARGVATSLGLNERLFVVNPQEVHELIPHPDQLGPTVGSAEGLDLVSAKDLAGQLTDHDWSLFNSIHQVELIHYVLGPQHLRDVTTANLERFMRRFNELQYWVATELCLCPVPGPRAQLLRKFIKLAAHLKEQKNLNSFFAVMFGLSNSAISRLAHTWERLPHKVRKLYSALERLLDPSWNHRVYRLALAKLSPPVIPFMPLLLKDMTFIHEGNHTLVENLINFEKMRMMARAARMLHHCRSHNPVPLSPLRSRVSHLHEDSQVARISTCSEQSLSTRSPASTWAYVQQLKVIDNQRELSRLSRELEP
# Chain of Rap guanine nucleotide exchange factor 4 (Homo sapiens) (Q8WZA2 whole entry, looked up): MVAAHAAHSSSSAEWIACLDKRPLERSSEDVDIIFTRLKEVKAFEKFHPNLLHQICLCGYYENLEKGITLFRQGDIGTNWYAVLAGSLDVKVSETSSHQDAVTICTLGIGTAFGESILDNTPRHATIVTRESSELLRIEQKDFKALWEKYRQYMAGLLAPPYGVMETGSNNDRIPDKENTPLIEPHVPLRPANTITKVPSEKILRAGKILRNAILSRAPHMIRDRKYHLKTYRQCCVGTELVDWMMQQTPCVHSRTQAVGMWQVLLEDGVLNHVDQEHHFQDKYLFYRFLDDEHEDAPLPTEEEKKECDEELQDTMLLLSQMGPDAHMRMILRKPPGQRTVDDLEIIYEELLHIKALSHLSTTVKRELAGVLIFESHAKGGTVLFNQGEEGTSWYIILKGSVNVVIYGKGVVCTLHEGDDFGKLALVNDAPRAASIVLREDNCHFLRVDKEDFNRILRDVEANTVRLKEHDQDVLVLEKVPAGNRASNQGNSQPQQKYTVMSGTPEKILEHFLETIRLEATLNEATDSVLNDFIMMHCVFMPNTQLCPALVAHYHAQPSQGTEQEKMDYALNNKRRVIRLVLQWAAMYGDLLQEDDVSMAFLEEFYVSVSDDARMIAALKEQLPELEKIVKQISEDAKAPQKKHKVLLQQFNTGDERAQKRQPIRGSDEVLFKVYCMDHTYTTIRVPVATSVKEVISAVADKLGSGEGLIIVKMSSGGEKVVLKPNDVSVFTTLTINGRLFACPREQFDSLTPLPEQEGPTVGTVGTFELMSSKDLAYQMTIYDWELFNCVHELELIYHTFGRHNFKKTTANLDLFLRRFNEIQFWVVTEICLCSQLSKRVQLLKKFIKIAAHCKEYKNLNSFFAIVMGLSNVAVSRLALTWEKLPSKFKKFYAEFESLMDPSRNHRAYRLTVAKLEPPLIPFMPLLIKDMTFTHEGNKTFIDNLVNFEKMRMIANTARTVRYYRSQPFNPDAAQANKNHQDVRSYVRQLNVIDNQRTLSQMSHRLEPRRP
# Chain of Catechol O-methyltransferase (Homo sapiens) (P21964 whole entry, looked up): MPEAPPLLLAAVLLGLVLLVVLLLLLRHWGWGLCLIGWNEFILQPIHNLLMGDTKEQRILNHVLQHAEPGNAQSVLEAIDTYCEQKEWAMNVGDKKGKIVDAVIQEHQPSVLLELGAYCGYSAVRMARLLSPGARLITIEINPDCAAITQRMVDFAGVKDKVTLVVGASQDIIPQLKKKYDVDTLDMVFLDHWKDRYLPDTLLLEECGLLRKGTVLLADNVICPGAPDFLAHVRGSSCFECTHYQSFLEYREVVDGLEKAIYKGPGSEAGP
smiles,measurement,setting,value
NNC(=O)c1ccncc1,Potency,[1],inactive
same,Potency,[2],inactive
O[C@@H](CNC[C@H](O)[C@H]1CCc2cc(F)ccc2O1)[C@@H]1CCc2cc(F)ccc2O1,Potency,[1],11.9 µM (active)
same,Potency,[2],11.9 µM (active)
O=C(O)c1cc(=O)[nH]c(=O)[nH]1,Potency,[1],inactive
same,Potency,[2],inactive
O=NN(CCCl)C(=O)NC1CCCCC1,Potency,[1],inactive
same,Potency,[2],inactive
COc1cnc(NS(=O)(=O)c2ccc(N)cc2)nc1,Potency,[1],inactive
same,Potency,[2],inactive
CC[C@H](NC(C)C)[C@H](O)c1ccc(O)c2[nH]c(=O)ccc12,Potency,[1],inactive
same,Potency,[2],inactive
COC(=O)Nc1nc2ccc(Sc3ccccc3)cc2[nH]1,Potency,[1],266 nM (active) and 417 nM (active)
same,Potency,[2],266 nM (active) and 372 nM (active)
CCCCOc1ccc(CC(=O)NO)cc1,Potency,[1],inactive and 16.6 µM (active)
same,Potency,[2],inactive and 16.6 µM (active)
CC(C)OC(=O)C(C(=O)OC(C)C)=C1SC=CS1,Potency,[1],inactive
same,Potency,[2],inactive
COc1ccccc1OCC(O)COC(N)=O (stereo not drawn),Potency,[1],inactive
same,Potency,[2],inactive
Cc1nnc(C(=O)NC(C)(C)c2nc(C(=O)NCc3ccc(F)cc3)c(O)c(=O)n2C)o1,Potency,[1],inactive
same,Potency,[2],inactive
CC(C)(C#N)c1cc(Cn2cncn2)cc(C(C)(C)C#N)c1,Potency,[1],inactive
same,Potency,[2],inactive
CCc1c2c(nc3ccc(OC(=O)N4CCC(N5CCCCC5)CC4)cc13)-c1cc3c(c(=O)n1C2)COC(=O)[C@]3(O)CC,Potency,[1],750 nM (active) and 235 nM (active)
same,Potency,[2],596 nM (active) and 118 nM (active)
COc1ccc2cc3[n+](cc2c1OC)CCc1cc2c(cc1-3)OCO2,Potency,[1],11.9 µM (active) and 5.9 µM (active)
same,Potency,[2],11.9 µM (active) and 3.32 µM (active)
S=P(N1CC1)(N1CC1)N1CC1,Potency,[1],inactive
same,Potency,[2],inactive
CCOC(=O)c1ccc(C#Cc2ccc3c(c2)C(C)(C)CCS3)nc1,Potency,[1],inactive
same,Potency,[2],inactive
Nc1nc(F)nc2c1ncn2[C@@H]1O[C@H](CO)[C@@H](O)[C@@H]1O,Potency,[1],2.09 µM (active) and 94.4 nM (active) and 1.29 µM (active)
same,Potency,[2],2.63 µM (active) and 84.1 nM (active) and 1.29 µM (active)
Nc1nc(N)nc(-c2cc(Cl)ccc2Cl)n1,Potency,[1],inactive
same,Potency,[2],inactive
CNCC[C@H](Oc1cccc2ccccc12)c1cccs1,Potency,[1],23.7 µM (active)
same,Potency,[2],23.7 µM (active)
CCOC(=O)[C@H](CCc1ccccc1)N[C@H]1CCc2ccccc2N(CC(=O)O)C1=O,Potency,[1],inactive
same,Potency,[2],inactive
CO[C@@]12[C@H](COC(N)=O)C3=C(C(=O)C(C)=C(N)C3=O)N1C[C@@H]1N[C@@H]12,Potency,[1],inactive
same,Potency,[2],inactive
COc1cccc(N(C)C(=S)Oc2ccc3c(c2)CCCC3)n1,Potency,[1],inactive
same,Potency,[2],inactive
COC(c1ccccc1)(c1ccccc1)[C@H](Oc1nc(C)cc(C)n1)C(=O)O,Potency,[1],inactive
same,Potency,[2],inactive
CCOC(=O)c1ccc(OC(=O)CCCCCN=C(N)N)cc1,Potency,[1],inactive
same,Potency,[2],23.5 µM (active)
O=C(O)CSCC(=O)NC1CCSC1=O (stereo not drawn),Potency,[1],inactive
same,Potency,[2],inactive
Nc1[nH]c(=O)ncc1F,Potency,[1],inactive
same,Potency,[2],inactive
CCCOc1ccc(C(=O)OCCN(CC)CC)cc1N,Potency,[1],inactive
same,Potency,[2],inactive
CC(C)(Sc1cc(C(C)(C)C)c(O)c(C(C)(C)C)c1)Sc1cc(C(C)(C)C)c(O)c(C(C)(C)C)c1,Potency,[1],inactive
same,Potency,[2],inactive and 8.33 µM (active)
COc1cc(NCc2ccc3nc(N)nc(N)c3c2C)cc(OC)c1OC,Potency,[1],13.3 nM (active) and 1.05 µM (active)
same,Potency,[2],15 nM (active) and 1.18 µM (active)
C1CCC(C(CC2CCCCN2)C2CCCCC2)CC1 (stereo not drawn),Potency,[1],7.42 µM (active)
same,Potency,[2],8.33 µM (active)
O=P(O)(O)C(O)(Cc1cccnc1)P(=O)(O)O,Potency,[1],inactive
same,Potency,[2],inactive
O=S(=O)(O)CCS,Potency,[1],inactive
same,Potency,[2],inactive
CCCc1nc(C)c2c(=O)[nH]c(-c3cc(S(=O)(=O)N4CCN(CC)CC4)ccc3OCC)nn12,Potency,[1],inactive
same,Potency,[2],inactive
COCCCOc1cc(C[C@@H](C[C@H](N)[C@@H](O)C[C@H](C(=O)NCC(C)(C)C(N)=O)C(C)C)C(C)C)ccc1OC,Potency,[2],inactive
Cn1nnc2c(C(N)=O)ncn2c1=O,Potency,[1],inactive
same,Potency,[2],inactive
CCn1cc(C(=O)O)c(=O)c2cc(F)c(N3CCNCC3)nc21,Potency,[1],inactive
same,Potency,[2],inactive
CC(C)Cn1cnc2c(N)nc3ccccc3c21,Potency,[1],inactive
same,Potency,[2],inactive
O=C(O)c1ccc(-n2nc(-c3ccccc3O)nc2-c2ccccc2O)cc1,Potency,[1],6.68 µM (active) and 4.17 µM (active)
same,Potency,[2],5.31 µM (active) and 4.17 µM (active)
CCn1cc(C(=O)O)c(=O)c2cc(F)c(N3CCNCC3)cc21,Potency,[1],inactive
same,Potency,[2],inactive
CN(Cc1cc(Br)cc(Br)c1N)C1CCCCC1,Potency,[1],inactive
same,Potency,[2],inactive
NC1(c2ccc(-c3nc4ccn5c(=O)[nH]nc5c4cc3-c3ccccc3)cc2)CCC1,Potency,[1],21.1 nM (active) and 64.9 nM (active) and 166 nM (active)
same,activity,[3],-9.12%
same,"activity change, negative = inhibition",[4],-8.7%
CNS(=O)(=O)Cc1ccc2[nH]cc(CCN(C)C)c2c1,Potency,[1],inactive
same,Potency,[2],inactive
CC1=NN(c2ccccc2)C(=O)C1,Potency,[1],inactive
same,Potency,[2],inactive
Cc1oc(=O)oc1CN1CCN(c2cc3c(cc2F)c(=O)c(C(=O)O)c2n3C(C)S2)CC1 (stereo not drawn),Potency,[1],inactive
same,Potency,[2],inactive
Cc1cccc(N(C)C(=S)Oc2ccc3ccccc3c2)c1,Potency,[1],inactive
same,Potency,[2],inactive and 14.8 µM (active)
same,outcome,[5],inactive
same,outcome,[6],inactive
same,outcome,[7],inactive
same,outcome,[8],inactive
Nc1ccc(S(=O)(=O)Nc2ccccn2)cc1,Potency,[1],inactive
same,Potency,[2],inactive
C[C@@H](CN1CC(=O)NC(=O)C1)N1CC(=O)NC(=O)C1,Potency,[1],16.8 µM (active) and 5.25 µM (active)
same,Potency,[2],8.33 µM (active)
COc1cc2c(Nc3ccc(Br)cc3F)ncnc2cc1OCC1CCN(C)CC1,Potency,[1],inactive and 3.65 µM (active) and 13.2 µM (active)
same,activity,[3],-17.2%
same,"activity change, negative = inhibition",[4],-2.94%
CC(=O)[C@H]1CC[C@H]2[C@@H]3CC=C4C[C@@H](O)CC[C@]4(C)[C@H]3CC[C@]12C,Potency,[1],inactive
same,Potency,[2],inactive
CC(C(=O)O)c1ccc2c(c1)CC(=O)c1ccccc1S2 (stereo not drawn),Potency,[1],inactive
same,Potency,[2],inactive
CN(C)CCc1c[nH]c2ccc(C[C@H]3COC(=O)N3)cc12,Potency,[1],inactive
same,outcome,[5],inactive
same,outcome,[6],inactive
same,outcome,[7],inactive
same,outcome,[8],inactive
O=C(O)c1cccnc1,Potency,[1],inactive
same,Potency,[2],inactive
COC(=O)Nc1nc2ccc(S(=O)c3ccccc3)cc2[nH]1 (stereo not drawn),Potency,[1],10.5 µM (active) and 596 nM (active)
same,Potency,[2],7.42 µM (active) and 335 nM (active)
CC(C)(C)C(=O)OCOP(=O)(COCCn1cnc2c(N)ncnc21)OCOC(=O)C(C)(C)C,Potency,[1],7.5 µM (active) and 7.42 µM (active)
same,Potency,[2],6.68 µM (active) and 7.42 µM (active)
COc1c(N2CCNC(C)C2)c(F)cc2c(=O)c(C(=O)O)cn(C3CC3)c12 (stereo not drawn),Potency,[1],inactive
same,Potency,[2],inactive
COC(=O)Nc1nc2ccc(C(=O)c3ccccc3)cc2[nH]1,Potency,[1],211 nM (active) and 417 nM (active)
same,Potency,[2],106 nM (active) and 372 nM (active)
CN(C)CCc1c[nH]c2ccc(CS(=O)(=O)N3CCCC3)cc12,Potency,[1],inactive
same,Potency,[2],inactive
CC(C)OC(=O)OCOP(=O)(CO[C@H](C)Cn1cnc2c(N)ncnc21)OCOC(=O)OC(C)C,Potency,[1],inactive
same,Potency,[2],inactive
Cc1cccc(Nc2ccncc2S(=O)(=O)NC(=O)NC(C)C)c1,Potency,[1],inactive
same,Potency,[2],inactive
CCn1cc(C(=O)O)c(=O)c2cc(F)c(N3CCN(C)CC3)cc21,Potency,[1],inactive
same,Potency,[2],inactive
